# Calls of active or inactive are those of the source.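 The calls were made as follows: active = signal rise over 3 SD above mean of control wells given weak agonist, in both repeats and first screen; inactive = the rest.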
# System: TRPC4 (mouse), co-expressed with 5HT1a in HEK293
# Assay: calcium flux potentiators in TRPC4/5HT1a cells, confirmation, counter-screen for TRPC4 potentiator project, cell-based, second counter screen, HEK293 TRPC4/5HT1a, Fluo-4 (AID 434979)
# Details: Fluo-4 calcium flux, at 10 µM, serotonin added at its EC20 dose
row,Structure (SMILES),outcome
1,COc1ccc(C(CNC(=O)COc2ccccc2OC)N(C)C)cc1OC (centres undefined),inactive
2,COc1ccc(C(CNC(=O)CCOc2ccccc2)N(C)C)cc1 (centres undefined),inactive
3,CN(C)C(CNc1ccc(C(F)(F)F)cn1)c1ccccc1 (centres undefined),inactive
4,Fc1ccc(-n2cc(CNCCc3cccnc3)c(-c3ccccc3Cl)n2)cc1,inactive
5,CCOC(=O)c1ccc(NC(=O)NCCc2cnc[nH]2)cc1,inactive
6,CN1CCN(C(=O)c2cccn(Cc3c(Cl)cccc3Cl)c2=O)CC1,inactive
7,Cc1sc2ncnc(NCC(c3ccccc3)N(C)C)c2c1C (centres undefined),inactive
8,O=C(O)C1C2C=CC(C2)C1C(=O)N1CCN(C/C=C/c2ccccc2)CC1 (centres undefined),inactive
9,CCCCN(CC)CCNC(=O)c1cc2c(-c3ccc(Cl)cc3)nn(C)c2s1,inactive
10,O=C(Nc1ccncc1)c1ccc(Cl)c(S(=O)(=O)N2CCc3ccccc32)c1,inactive
11,CC(=O)OCC[N+](C)(C)C,inactive
12,COc1ccc(CCN(C)C(=O)C2CCCN(C3CCN(Cc4ccccc4)CC3)C2)cc1OC (centres undefined),inactive
13,Cc1cc(C)cc(NC(=S)N2CCN(c3ncc(C(F)(F)F)cc3Cl)CC2)c1,inactive
14,COc1ccc(C(CNC(=O)Cc2ccc(-c3ccccc3)cc2)N(C)C)cc1 (centres undefined),inactive
15,O=c1c(Cc2ccccc2)c(O)ccn1CCc1cnc[nH]1,inactive
16,COc1ccc(C(=O)NNC(=S)NC(=O)c2cccs2)cc1,inactive
17,CCC(=O)NC(C)C(c1cccs1)N1CCN(c2ccccc2)CC1 (centres undefined),inactive
18,NCCCNC(=O)c1cc2ccccc2[nH]1,inactive
19,Cn1c2ccccc2c(=O)c2c(=O)n(C3CCCCC3)c(-c3ccco3)nc21,inactive
